LASV entry inh: qHTS for Inhibitors of binding or entry into cells for Lassa Virus; Lassa virus pseudotype entry inhibition, cell reporter; Potency, µM (highest dose often 37.9 µM), inactives show at the top dose activity change, negative = inhibition, hits mostly inhibitors; actives 1.2% (n = 300,000); calls by dose curve; tested in HEK293 cells; note: potency is the fitted concentration of half-maximal effect; nearly all actives have a fitted effect of over 50% in size
FMDV antiviral: High Throughput Screening for Foot and Mouth Disease Virus Antivirals; FMDV antiviral cell-based qHTS; Potency, µM (top dose mostly 57.9 µM), for inactives: top-dose activity change, negative = inhibition, most hits filed as inhibitors; actives 1.2% (n = 410,000); calls by dose curve; tested in HEK293T cells; note: read-out not given here; potency is the fitted concentration of half-maximal effect; nearly all actives have a fitted effect of over 45% in size
HCV inh: qHTS Assay for Inhibitors of Hepatitis C Virus (HCV). Huh7.5.1 HCVcc-Cre infection, luciferase reporter, 44 h. Potency, µM (doses to about 41.8 µM), inactives show at the highest dose activity change, negative = inhibition, usual class: inhibitors. actives 3.4% (n = 340,000). AID 651820, 2012; note: potency is the fitted concentration of half-maximal effect
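Compounds are dispensed onto cells plated 4 h earlier at 1,000 per well, with HCVcc-Cre virus (about 0.5 moi) added next. Following 44 h of culture, luminescent signal is measured for 15 sec after 15 min with substrate at room temperature.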
HCMV inh: qHTS Assay for inhibitors of the human cytomegalovirus (HCMV); HFF cells, HCMV-luciferase reporter, 72 h; active compounds read low; activity change, negative = inhibition, % at 57.5 µM; actives 4.5% (n = 410,000); in the data active = activity change below about -60%; inconclusive = no clear call, values can overlap the other calls; inactive = above about -39%
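HFF cells seeded 16 h at 37C, treated with compounds, infected with luciferase-reporter HCMV at MOI 1 PFU/cell; luciferase read at 72 h post infection, normalized to buffer-only and Salinomycin controls.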
FBPA Giardia inh: qHTS Assay for Inhibitors of Fructose-1,6-bisphosphate Aldolase from Giardia Lamblia | purified Giardia FBPA | AID 2451, 2010 | actives 0.71% (n = 290,000) | Potency, µM (series often up to 59.6 µM), for inactives: at the top dose activity, negative = inhibition, actives largely listed as inhibitors; note: potency is the fitted concentration of half-maximal effect; nearly all actives have a fitted effect of over 55% in size
Target sequence (A8B2U2 whole entry, looked up): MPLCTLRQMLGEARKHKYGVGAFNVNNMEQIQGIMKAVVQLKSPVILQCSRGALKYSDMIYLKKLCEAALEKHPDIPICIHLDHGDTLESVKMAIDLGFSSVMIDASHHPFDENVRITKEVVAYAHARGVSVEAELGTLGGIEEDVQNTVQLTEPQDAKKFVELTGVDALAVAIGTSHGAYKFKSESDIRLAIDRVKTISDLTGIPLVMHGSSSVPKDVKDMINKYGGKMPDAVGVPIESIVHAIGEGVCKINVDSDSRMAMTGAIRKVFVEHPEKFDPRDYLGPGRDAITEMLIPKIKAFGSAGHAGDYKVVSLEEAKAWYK
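Giardia FBPA (40 nM reagent) was preincubated 10 min at RT with compound (up to 57.5 uM final), then substrate plus GAPDH/TPI/NAD/arsenate coupling system with diaphorase/resazurin was added; resorufin fluorescence (525/598 nm) was read after 20 min.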
MARV entry inh: qHTS for inhibitors of binding or entry into cells for Marburg Virus; Marburg virus pseudotyped entry inhibition, cell reporter; Potency, µM (highest dose often 37.8 µM), without a hit: top-dose activity change, negative = inhibition, actives largely listed as inhibitors; actives 1.8% (n = 300,000); calls by dose curve; tested in HEK293 cells; note: potency is the fitted concentration of half-maximal effect
* marks the source's active call; other numbers are inactive results; u = inconclusive; x = no result given; + = active, no number; ! = not confirmed by another sample; [ ] = dose if it differs, or a comment. A selection: hits, their analogues and other compounds. The true share with any hit is near 8.3%. Unless noted, calls come from the whole dose curve; as a rule, active = well fitted curve in the direction sought with a large enough effect; inconclusive = small, poorly fitted or top-dose-only effect, or another doubt; inactive = no such curve, though single readings can be large; an effect the other way counts as inactive or inconclusive. % is set by controls: 0 for no effect and ±100 for the full control effect.

SMILES	LASV entry inh	FMDV antiviral	HCV inh	HCMV inh	FBPA Giardia inh	MARV entry inh
Cc1onc(-c2c(F)cccc2Cl)c1C(=O)N1CCSCC1	22%	0%	-3%	22	0%	10%[46.1 µM]
Cc1ccc(S(=O)(=O)CCC(=O)Nc2nc(-c3ccncc3)cs2)cc1	x	u	14%	-10	7%	x
Cc1ccc2nc(NC(=S)NC(=O)c3cccs3)sc2c1	u	33%	-3%	15	-25%	26%
Cn1ccc(C(=O)NCC2CCC3(CCN(Cc4cc(F)cc(F)c4)CC3)O2)n1 (stereo unspecified)	x	-1%	x	x	x	x
O=C(CN1C(=O)COc2ccccc21)NCCN1CCC(Cc2ccccc2)CC1	-13%	-5%	22µM*	-28	2%	-24%
CCCn1c(=N)c(C(=O)NC2CCCCC2)cc2c(=O)n3cc(C)ccc3nc21	-7%[46.1 µM]	1%	x	6	x	-13%[46.1 µM]
COc1ccccc1CCNC(=O)Cc1c(C)c2cc3c(C(C)(C)C)coc3c(C)c2oc1=O	22%[46.1 µM]	-11%	x	-21	x	6%[46.1 µM]
O=C(Nc1cccc(Cl)c1)Nc1cc(S(=O)(=O)N2CCOCC2)ccc1N1CCCC1	u	u	-14%	-80*	0%	u
COc1ccc(-n2c(=O)c3c4c(sc3n(CC(=O)NCc3ccco3)c2=O)CCC4)c(OC)c1	-3%	3%	13µM*	x	1%	-8%
N=c1c2ccccc2nc2n1CCCCCCCCCCC2	u	u	13µM*	u	x	u
C=Cc1ccc(C(=O)N2CCc3c(cnc(C)c3CNC(=O)c3ccc4c(c3)OCO4)C2)cc1	x	-4%	x	x	x	x
O=C(N/N=C\c1c(F)c(F)c(F)c(F)c1F)c1ccc(-c2ccccc2)cc1	6%	8%	33%	-69*	7%	10%
CCOc1ccccc1NC(=O)c1ccc2ccccc2c1	-4%[46.1 µM]	16%	10µM*	148	-7%	-8%[46.1 µM]
CCn1c(/C=C/Nc2ccccc2)[n+](CC)c2ccc(Cl)cc21	-11%	u	-14%	11	0%	u
O=C(COc1ccccc1)NCC(=O)N/N=C/c1cc(Br)ccc1OCc1ccccc1	u	0%	u	13	-29%	8.9µM*
Cc1cc(C(=O)CCl)c(C)n1-c1ccon1	u	22µM*	u	u	-2%	u
CCC(=O)Nc1cc(C(C)(C)C)ccc1C(C)=O	3%	-8%	10µM*	-10	7%	-18%
CNC(=O)COc1ccccc1C(=O)Nc1ccc2c(c1)oc1ccccc12	u	14%	u	-69*	0%	21µM*
COCCNC(=O)c1cnn(-c2cccc(C)c2)c1-n1cccc1	19%[46.1 µM]	12%	x	+	x	x
Cc1ccc(Oc2nnc(-c3cccs3)c3ccccc23)cc1C	-16%	u	-7%	-62*	4%	u
c1ccc(CNc2nc(-c3ccccn3)nc3ccccc23)cc1	u	u	3.2µM*	-97*	23%	u
CN(C)S(=O)(=O)c1ccc(C(=O)OCc2nnc(-c3ccccc3)o2)cc1	25%	-4%	-23%	-23	1%	17%[46.1 µM]
Cc1c(C(=O)Nc2ccc(-n3cnnn3)cc2)oc2ccccc12	-20%	x	4%	-65*	-23%	17%
CCOC(=O)c1ccc(N2C(=O)c3n[nH]c(C)c3C2c2ccccn2)cc1 (stereo unspecified)	x	-4%	13%	-6	0%	x
COc1ccc(N2C(S)=C(C#N)C(=O)NC2c2ccco2)cc1 (stereo unspecified)	11%	-5%	36%	-35	u	-4%
SMILES	LASV entry inh	FMDV antiviral	HCV inh	HCMV inh	FBPA Giardia inh	MARV entry inh
O=C(OCc1ccccc1Cl)c1ccc(-c2nnn(Cc3ccc(F)cc3)n2)cc1	4%[46.1 µM]	-4%	x	0	x	u
O=C(O)CSc1nnc(-c2ccc3c(c2)OCO3)o1	-17%	-16%	21%	36	11%	-8%
O=C(c1cccc(F)c1)N1CC(=O)N2[C@H](CO)[C@@H](c3ccc(Br)cc3)[C@@H]2C1	x	x	x	-13	x	x
Cc1cc(Cl)c(OCCCCNC(C)(C)C)c(Br)c1	u	x	10µM*	x	-8%	u
Cc1ccc2nc(N3CCN(c4ccccc4F)CC3)c3nnnn3c2c1	8%[46.1 µM]	-9%	x	-37	x	x
COc1ccc(/C=N/n2c(SC)nnc2-c2ccccc2)c(OC)c1OC	3.5µM*	-29%	u	u	8%	5µM*
CC(C)C[C@H]1CNC(=S)N1CC1CCCN1C[C@H](CC(C)C)N1C[C@H](Cc2ccc(O)cc2)N(CC2CCCCCC2)C1=S (stereo partly specified)	x	u	25%	-102*	x	x
Cc1ccc(C(C[N+](=O)[O-])Sc2ccc(N)cc2)cc1 (stereo unspecified)	-1%	u	u	-100*	u	3%[46.1 µM]
COc1ccc(NC(=O)C2CCCN(CCCc3ccccc3)C2)cc1OCC(C)C (stereo unspecified)	x	-9%	u	-91*	-3%	x
COc1ccc(Cl)cc1-c1ccc2c(c1)COCC(=O)N2C	x	x	x	0	x	x
O=C(NCCCO)C(=O)c1c(-c2ccccc2)cc2ccccn12	17%[46.1 µM]	-11%	3%	-3	6%	u
CCOC(=O)C1(CCOc2ccccc2)CCN(Cc2cccc(F)c2)CC1	x	u	u	-91*	0%	x
OCCCc1nc2n(n1)C(c1ccccc1)C=C(c1ccc(F)cc1)N2 (stereo unspecified)	-1%	-20%	11µM*	-37	-4%	7%
CCOC(=O)c1cccc(NC(=O)CN2C(=O)c3ccccc3Sc3ncccc32)c1	u	0%	x	-4	x	x
COc1ccc(-c2cc(C(F)(F)F)nc(S(=O)(=O)CCC(=O)N3CCOCC3)n2)cc1	u	-11%	-17%	96	5%	u
O=c1c2ccccc2nc(SCc2ccc([N+](=O)[O-])cc2)n1-c1ccccc1	-29%	-11%	u	-15	0%	-28%
CN(NC(=O)C(=O)NCc1ccco1)C(=O)NC1CCCCC1	x	x	x	-5	x	x
CCOc1ccccc1NC(=O)c1c(NC(=O)c2cccc(C)c2)sc2c1CCCC2	13%[46.1 µM]	-10%	x	-85*	x	x
CN(C)CCNC(=O)c1onc(CSc2ccc(F)c(F)c2)c1C(=O)NCCN(C)C	x	-16%	13µM*	-36	2%	x
Cc1cc(NC(=O)c2ccccc2Oc2ccccc2)no1	-26%	x	u	13	1%	16%
Cn1c(-c2cccnc2)cc2cnc(Nc3ccc4c(c3)OCCO4)cc21	x	x	x	43	x	x
CCOC(=O)C1(CCOc2ccccc2)CCN(Cc2ccc(C)s2)CC1	u	u	u	-82*	1%	u
